The text below walks through data of PubChem BioAssay (NCATS).

What all share (experiment): qHTS profiling for inhibitors of Plasmodium falciparum proliferation (AID 504749); note: nearly all actives have a fitted effect of over 60% in size
Common to all, as to conditions: P. falciparum in erythrocytes, SYBR Green DNA, 72 h; series mostly up to 28.7 µM
(In qHTS, concentration-response curves come from the screen itself.)

The test system of one assay is ATS95. In short, it runs like this: (§1)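 Fluorescence of SYBR Green-bound parasite DNA, read at 485/535 nm, served as the growth measure. Infected erythrocytes were cultured with compound 72 h; artemisinin (0.29 uM) and DMSO wells defined the normalization range.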
The test system of another assay is C2A. The gist of the method: as §1
The test system of another assay is CP217. In short, it runs like this:
as §1

A further assay concerns CP237. In short, it runs like this: as §1
A further assay relates to CP238. The gist of the method: as §1
Another assay has as its system CP250. The gist of the method: as §1
For a further assay, the system named is CP252. In short, it runs like this:
as §1

Another assay concerns CP256. In short, it runs like this: as §1
For a further assay, the system named is CP262. The gist of the method:
as §1

In another assay the test system is CP265. In short, it runs like this:
as §1

Another assay deals with CP266. In short, it runs like this: as §1
A further assay has as its system CP268. In short, it runs like this: as §1
A further assay deals with CP269. In short, it runs like this:
as §1

Another assay has as its system CP325. In short, it runs like this: as §1
For another assay, the system named is CP329. In short, it runs like this: as §1
For another assay, the system named is Dd2. In short, it runs like this: as §1
The subject of the next assay is ECU. The gist of the method:
as §1

A further assay has as its system GB4. The gist of the method:
as §1

For the next assay, the system named is P93_24. In short, it runs like this:
as §1

Another assay has as its system SC27B. In short, it runs like this:
as §1

Results filed as inconclusive are left out. Calls of active or inactive are those of the source. Calls come from the whole dose curve; as a rule, active = well fitted inhibition curve with a large enough effect; inconclusive = small, poorly fitted or top-dose-only effect; inactive = flat fitted curve, though single readings scatter.
Potency is the fitted concentration of half-maximal effect.

`C[C@@H]1C(SC2Cn3cnc[n+]3C2)=C(C(=O)[O-])N2C(=O)[C@H]([C@@H](C)O)[C@@H]12` (stereo not given in full): the Potency result with ATS95, in the assay with C2A, in the assay on CP217, in the assay with CP237, with CP238 and in the assay with CP250 was “inactive” each time. The Potency entry with CP252, with CP256, in the assay on CP262, in the assay with CP265, with CP266 and in the assay with CP268 was “inactive” throughout. For the same compound, the Potency result in the assay with CP269, in the assay with CP325, in the assay on CP329, with Dd2, in the assay with ECU and in the assay on GB4 was “inactive” in each case. The Potency result with P93_24 and with SC27B was “inactive” in each case.
`CC12C=CC(=O)C=C1[C@@H](F)CC1C2C(O)CC2(C)C1CC[C@]2(O)C(=O)CO` (stereo not given in full): the Potency result in the assay with ATS95, with C2A, with CP217, in the assay with CP237, in the assay on CP238 and with CP250 was “inactive” throughout. In addition, the Potency result in the assay on CP252, with CP256, in the assay on CP262, in the assay on CP265, with CP266 and in the assay on CP268 was “inactive” in each case. Moreover, the Potency entry in the assay on CP269, in the assay on CP325, in the assay with CP329, with Dd2, in the assay with ECU and with GB4 was “inactive” each time. For the same compound, the Potency entry in the assay on P93_24 and with SC27B was “inactive” throughout.
Regarding `OCC1O[C@@H](O[C@@H]2C(CO)OC(O)C(O)C2O)C(O)C(O)C1O` (stereo not given in full), the Potency result in the assay on ATS95, in the assay with C2A, in the assay with CP217, with CP237, in the assay with CP238 and in the assay on CP250 was “inactive” throughout. In addition, the Potency entry with CP252, in the assay with CP256, in the assay on CP262, in the assay on CP265, with CP266 and in the assay with CP268 was “inactive” throughout. For the same compound, the Potency entry in the assay on CP269, in the assay on CP325, in the assay with CP329, with Dd2, in the assay on ECU and in the assay on GB4 was “inactive” in each case. Also, the Potency entry in the assay on P93_24 and in the assay with SC27B was “inactive” in each case.
In the case of `CO/N=C(/C(=O)N[C@@H]1C(=O)N2C(C(=O)O)=C(CSc3nc(C)c(CC(=O)O)s3)CS[C@H]12)c1csc(N)n1`, the Potency entry in the assay with ATS95, in the assay with C2A, with CP217, in the assay on CP237, in the assay with CP238 and in the assay with CP250 was “inactive” throughout. The Potency result with CP252, in the assay with CP256, with CP262, in the assay on CP265, in the assay with CP266 and in the assay with CP268 was “inactive” each time. Moreover, the Potency result with CP269, in the assay with CP325, in the assay with CP329, in the assay with Dd2, in the assay with ECU and in the assay with GB4 was “inactive” each time. Moreover, the Potency result with P93_24 and with SC27B was “inactive” throughout.
Regarding `CO/N=C(/C(=O)N[C@@H]1C(=O)N2C(C(=O)O)=C(C[n+]3ccc(N)n3CCO)CS[C@H]12)c1csc(N)n1`, the Potency result in the assay on ATS95, in the assay with C2A, in the assay on CP217, in the assay with CP237, with CP238 and with CP250 was “inactive” in each case. The Potency entry in the assay on CP252, with CP256, in the assay on CP262, in the assay on CP265, with CP266 and with CP268 was “inactive” throughout. The Potency entry in the assay on CP269, with CP325, with CP329, in the assay with Dd2, in the assay with ECU and in the assay with GB4 was “inactive” each time. In addition, the Potency result in the assay on P93_24 and with SC27B was “inactive” throughout.
`COc1cccc2c1C(=O)c1c(O)c3c(c(O)c1C2=O)C[C@@](O)(C(=O)CO)C[C@@H]3OC1CC(N)C(O)C(C)O1` (stereo not given in full): the Potency is 2000 nM (active) in the assay on ATS95; 2240 nM (active) in the assay with C2A; 2510 nM (active) in the assay with CP217; 891 nM (active) with CP237; 2240 nM (active) in the assay with CP238; 2510 nM (active) with CP250. Also, the Potency in the assay with CP252 is 2510 nM (active); in the assay with CP256, 2240 nM (active); in the assay on CP262, 2390 nM (active); with CP265 it was 3980 nM (active); in the assay on CP266, 3380 nM (active); in the assay on CP268, 3790 nM (active). The Potency in the assay with CP269 was 3380 nM (active); in the assay on CP325, 3790 nM (active); in the assay on CP329, 1900 nM (active); with Dd2, 1260 nM (active); with ECU, 3160 nM (active); with GB4 it was 1690 nM (active). Moreover, the Potency is 2000 nM (active) in the assay on P93_24 and 2510 nM (active) with SC27B.
On to `CC1(C)C2CC[C@]1(C)[C@@H](O)C2`, for which the Potency entry in the assay on ATS95, in the assay on C2A, in the assay on CP217, with CP237, with CP238 and in the assay with CP250 was “inactive” throughout. The Potency result in the assay with CP252, with CP256, in the assay with CP262, in the assay with CP265, in the assay with CP266 and in the assay with CP268 was “inactive” throughout. Further, the Potency result in the assay on CP269, in the assay on CP325, with CP329, in the assay on Dd2, in the assay on ECU and with GB4 was “inactive” each time. In addition, the Potency result in the assay on P93_24 and in the assay on SC27B was “inactive” each time.
`O=C(O)CC(O)CC(O)/C=C/c1c(C2CC2)nc2ccccc2c1-c1ccc(F)cc1` (stereo not given): the Potency entry with ATS95, in the assay with C2A, in the assay on CP217, in the assay with CP237, in the assay on CP238 and in the assay with CP250 was “inactive” in each case. The Potency result in the assay with CP252, in the assay with CP256, in the assay on CP262, with CP265, with CP266 and with CP268 was “inactive” in each case. Also, the Potency entry with CP269, with CP325, with CP329, in the assay with Dd2, in the assay on ECU and in the assay on GB4 was “inactive” throughout. For the same compound, the Potency result in the assay on P93_24 and with SC27B was “inactive” in each case.
Turning to `CCCCN1CC(O)C(O)C(O)C1CO` (stereo not given), the Potency result in the assay with ATS95, in the assay on C2A, in the assay with CP217, in the assay on CP237, with CP238 and in the assay with CP250 was “inactive” in each case. Further, the Potency result in the assay on CP252, in the assay with CP256, with CP262, in the assay on CP265, in the assay on CP266 and with CP268 was “inactive” each time. The Potency entry in the assay with CP269, in the assay on CP325, in the assay on CP329, in the assay on Dd2, in the assay with ECU and with GB4 was “inactive” in each case. In addition, the Potency result with P93_24 and in the assay with SC27B was “inactive” throughout.
Take `CNC1C(O)C(OC2C(N)CC(N)C(OC3OC(CN)=CCC3N)C2O)OCC1(C)O` (stereo not given): the Potency result with ATS95, in the assay with C2A, with CP217, in the assay with CP237, in the assay on CP238 and in the assay with CP250 was “inactive” in each case. Further, the Potency result in the assay on CP252, with CP256, in the assay with CP262, in the assay on CP265, in the assay on CP266 and in the assay with CP268 was “inactive” each time. In addition, the Potency result in the assay with CP269, with CP325, with CP329, in the assay on Dd2, in the assay on ECU and in the assay on GB4 was “inactive” each time. The Potency result in the assay on P93_24 and with SC27B was “inactive” each time.
Consider `CCN1CCN(C(=O)NC(C(=O)NC2C(=O)N3C(C(=O)O)=C(CSc4nnnn4C)CSC23)c2ccc(O)cc2)C(=O)C1=O` (stereo not given), for which the Potency result with ATS95, in the assay with C2A, in the assay on CP217, in the assay on CP237, in the assay on CP238 and with CP250 was “inactive” throughout. Besides, the Potency entry in the assay with CP252, in the assay on CP256, with CP262, with CP265, with CP266 and with CP268 was “inactive” in each case. Moreover, the Potency result with CP269, with CP325, in the assay with CP329, in the assay with Dd2, in the assay with ECU and in the assay with GB4 was “inactive” throughout. The Potency entry in the assay with P93_24 and in the assay on SC27B was “inactive” in each case.
For the compound `CCN(CC)C(=O)Nc1ccc(OC[C@H](O)CNC(C)(C)C)c(C(C)=O)c1`, the Potency result in the assay on ATS95, with C2A, in the assay on CP217, in the assay with CP237, in the assay on CP238 and in the assay on CP250 was “inactive” in each case. For the same compound, the Potency entry in the assay on CP252, in the assay on CP256, in the assay on CP262, in the assay with CP265, in the assay with CP266 and with CP268 was “inactive” each time. Further, the Potency result in the assay with CP269, in the assay on CP325, with CP329, with Dd2, with ECU and in the assay with GB4 was “inactive” each time. For the same compound, the Potency result in the assay with P93_24 and with SC27B was “inactive” throughout.
